NRP1-CendR mod = NRP-1/CendR interaction modulation; O14786; FAM-RPARPAR peptide binding to NRP-1, fluorescence polarization; inhibition, % at 25 µM; 0.85% of 360,000 active; AID 602438;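 active = inhibition or corrected inhibition above about 18%, plus a signal ratio from 0.5 to 1.5, limit read from the data, passing the limit was not always enough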
HGIII-sPLA2 inh = Inhibits HGIII-sPLA2 liposome hydrolysis, primary screen; Q9NZ20; QFRET BODIPY PC-A2 liposome hydrolysis, fluorescence; inhibition, % at 12.2 µM; 0.56% of 370,000 active;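 active = inhibition above mean plus 3 SD of compounds lying within the high and low control bounds, cut at about 19% in these data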
ADAM17 inh = inhibitors of human ADAM17 | inhibition, % at 6.95 µM | AID 720648 | P78536 | 0.83% of 370,000 active | recombinant ADAM17, EDANS/DABCYL FRET peptide cleavage;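 active = inhibition above the mean of compounds lying between control limits plus 3 SD, set per campaign, cut at about 8.5% in these data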
KLK7 zymogen act = activates the human kallikrein-7 zymogen; P49862; purified proKLK7, EDANS-DABCYL substrate fluorescence; 100% is mature enzyme control, 0% vehicle; activation, % at 7 µM; 0.9% of 370,000 active; AID 652039;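 active = activation above the mean of all tested compounds plus 3 SD, computed per campaign excluding outliers beyond control limits, cut at about 13% in these data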
ADAM10 inh = inhibits human ADAM10. recombinant ADAM10, EDANS/DABCYL FRET peptide cleavage, 3 h. O14672. inhibition, % at 7 µM. 0.62% of 370,000 active;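 active = inhibition above a per-campaign cutoff equal to the mean of compounds falling between control-based bounds plus 3 SD, cut at about 20% in these data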
Target sequence (O14672 214-748 limits assumed): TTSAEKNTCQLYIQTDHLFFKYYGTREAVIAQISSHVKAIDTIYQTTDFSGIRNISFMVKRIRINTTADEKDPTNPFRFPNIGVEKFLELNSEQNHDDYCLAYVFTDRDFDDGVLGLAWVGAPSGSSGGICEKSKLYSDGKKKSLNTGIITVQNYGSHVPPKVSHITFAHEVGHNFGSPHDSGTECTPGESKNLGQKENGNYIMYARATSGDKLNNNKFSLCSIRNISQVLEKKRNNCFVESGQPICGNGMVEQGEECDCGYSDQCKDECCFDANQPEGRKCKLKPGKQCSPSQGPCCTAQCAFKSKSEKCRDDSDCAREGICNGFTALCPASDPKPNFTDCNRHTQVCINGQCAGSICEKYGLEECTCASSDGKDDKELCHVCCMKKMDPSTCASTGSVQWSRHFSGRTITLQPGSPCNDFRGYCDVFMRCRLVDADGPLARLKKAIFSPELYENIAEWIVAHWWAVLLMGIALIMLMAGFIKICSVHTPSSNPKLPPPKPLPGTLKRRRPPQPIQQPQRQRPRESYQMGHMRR
proKLK7 act conf = confirmation of human kallikrein-7 zymogen activators | shares compounds with KLK7 zymogen act | purified proKLK7, EDANS-DABCYL substrate fluorescence; scaled: vehicle 0, mature enzyme 100 | activation, % at 7 µM | 68% of 3,200 active | AID 686949;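 active = activation, as change over the incubation, above the mean of all tested compounds plus 3 SD, cut at about 13% in these data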
EDANS interfere = fluorescence interference counter-screen for KLK7 activators | EDANS-DABCYL substrate fluorescence interference, no enzyme, 4 h; solvent 0%, active enzyme control 100% | AID 686952 | activation, % at 7 µM | 80% of 3,200 active | shares compounds with KLK7 zymogen act;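 active = activation above the all-compound mean plus 3 SD, ignoring values outside control-based bounds, cut at about 4.8% in these data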;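 note: value is the 4 h activation minus the activation read at time zero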
K7 EDANS ctr = counter-screen for kallikrein-7 activators: EDANS-DABCYL interference, dose response | shares compounds with KLK7 zymogen act | EDANS-DABCYL peptide fluorescence interference, no enzyme | EC50, µM | 20% of 250 active | AID 720493;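 active = compounds that raise the fluorescence signal in this interference counterscreen, with EC50 at or below 10 µM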;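 note: intact quenched peptide substrate alone read at 355 nm excitation and 520 nm emission; signal is fluorescence gain from T0 to T4 after four hours at room temperature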
Of the large screens only hits and unclear results are named; the others gave an inactive call (follow-up assays come after a bar, where shown). Compounds with a hit are over-represented: about 3.4% of the library has one in this group of screens.

CNc1cc(C)c(C#N)c2nc3ccccc3n12	KLK7 zymogen act 33 | proKLK7 act conf 93 | EDANS interfere 77
N#Cc1c(N)n(CCNC(=O)c2cccs2)c2nc3ccccc3nc12	KLK7 zymogen act 53 | proKLK7 act conf 71 | EDANS interfere 82
COc1ccc(OC)c(/C=N/n2c(COc3ccccc3)n[nH]c2=S)c1	KLK7 zymogen act 20 | proKLK7 act conf 43 | EDANS interfere 37
Cc1ccc(-c2cnc(-c3ccncc3)o2)cc1	KLK7 zymogen act 73.7 | proKLK7 act conf 65.0 | EDANS interfere 69.8
COc1ccc(S(=O)(=O)NCC(=O)N2CCN(c3ccccn3)CC2)c(OC)c1	none (no result: NRP1-CendR mod)
Cc1[nH]nc2c1C(c1ccc(OC(=O)c3ccco3)cc1)C(C#N)=C(N)O2 (stereo not given)	KLK7 zymogen act 310 | proKLK7 act conf inactive | EDANS interfere inactive
CCCc1cc(=O)oc2cc(C)cc(OCC(=O)N3CCC(C(N)=O)CC3)c12	KLK7 zymogen act 17 | proKLK7 act conf inactive | EDANS interfere 10
CC(C)C(=O)Oc1ccc(CO)cc1[C@H](CCN(C(C)C)C(C)C)c1ccccc1	none (no result: NRP1-CendR mod)
CCOc1c2ccc(C(=O)NCc3ccco3)cc2nn1CCOC	KLK7 zymogen act 18 | proKLK7 act conf 24 | EDANS interfere 29
COc1ccc(CCn2c(=N)c(C(=O)NCC3CCCO3)cc3c(=O)n4ccccc4nc32)cc1OC (stereo not given)	none
CCOc1ccc2nc(SCC(=O)NCc3ccc(S(N)(=O)=O)cc3)sc2c1	none
CCCCCCCCN1C(=O)[C@@H](CC(=O)N2CCN(C(=O)c3ccco3)CC2)C[C@@]2(C(=O)OC)C1=C[C@H](COCc1ccccc1)O[C@@H]2C	none (no result: NRP1-CendR mod)
CCCOC(=O)Oc1ccc2c(=O)c(Oc3cc(C)cc(C)c3)coc2c1	KLK7 zymogen act 42.9 | proKLK7 act conf 76.7 | EDANS interfere 65.3 | K7 EDANS ctr 5.04
CCN(CC)CCCNc1ccc2ncn3c4ccc(O)cc4c(=O)c1c23	KLK7 zymogen act 71 | proKLK7 act conf inactive | EDANS interfere 28
N#Cc1ccc(/C=C2\CC3(OC(=O)c4ccccc4)CCCN2C3)cc1 (stereo not given)	none (no result: NRP1-CendR mod)
C=CCN1C(=O)[C@@H](CC(=O)N2CCSCC2)[C@]2(C(=O)OC)CCCCC=C12	none (no result: NRP1-CendR mod)
Cc1coc2c(C)c3oc(=O)c(CCC(=O)N[C@H](C(=O)O)C(C)C)c(C)c3cc12	KLK7 zymogen act 16 | proKLK7 act conf inactive | EDANS interfere 10
Cc1ccc(S(=O)(=O)N(CC(O)CN2CCCCC2)c2ccccc2)cc1 (stereo not given)	none
CC(C)(C)OC(=O)NCc1ccccc1/C=C/S(=O)(=O)NCc1ccccc1	none (no result: NRP1-CendR mod)
COc1cc2cc(C(N)=O)c(N)nc2cc1OC	KLK7 zymogen act 73.3 | proKLK7 act conf 64.8 | EDANS interfere 69.1
O=C(NCCCN1CCCC1=O)c1cc(-c2ccc(F)cc2)nc2ccccc12	none
O=C(Cc1c[nH]c2ccccc12)Nc1ccc(Nc2cccnc2)c(-c2ccc(-c3ccccc3)cc2F)c1	none (no result: NRP1-CendR mod)
C(#CC1=CCCCC1)CNCC1CC1	none (no result: NRP1-CendR mod)
COc1ccc(-c2cc3ccc(O)cc3oc2=O)cc1	KLK7 zymogen act 53 | proKLK7 act conf 75 | EDANS interfere 74
COc1cccc(N2CC(=O)N(NC(=O)CSc3nc(C)cc(C)c3C#N)CC2=O)c1	KLK7 zymogen act 71 | proKLK7 act conf 42 | EDANS interfere 45
NC(=O)COC(=O)c1cc(-c2ccco2)nc2ccccc12	KLK7 zymogen act 161.2 | proKLK7 act conf 63.1 | EDANS interfere 72.2
O=c1c(-c2ccc(Cl)cc2)coc2c(CN3CCOCC3)c(O)ccc12	KLK7 zymogen act 19 | proKLK7 act conf 21 | EDANS interfere 23
COc1ccccc1CCn1c(N)c(C#N)c2nc3ccccc3nc21	none
NC(=O)c1c(NC(=O)c2ccccc2)sc2c1CCC2	KLK7 zymogen act 90 | proKLK7 act conf inactive | EDANS interfere inactive
C=CCCC(=O)N(Cc1ccccc1)c1ccccc1C(=O)Nc1cc(OC)ccc1OC	none (no result: NRP1-CendR mod)
Cn1c(=O)cc(OCCCC(=O)Nc2cc(-c3ccncc3)ccn2)c2ccccc21	none (no result: NRP1-CendR mod, KLK7 zymogen act)
C[C@H]1[C@@H](NC(=O)c2ccc(Cl)c(C(F)(F)F)c2)CC[C@@]23CCCN2C(=O)CCC[C@@H]13	none (no result: NRP1-CendR mod, KLK7 zymogen act)
Cc1cccn2c(=O)c3cc(C(=O)NCc4cccnc4)c(=N)n(C(C)C)c3nc12	KLK7 zymogen act 134 | proKLK7 act conf 51 | EDANS interfere 67
Cc1c(C)c2c(OCC(=O)N[C@@H](Cc3ccccc3)C(=O)O)cc3c(c2oc1=O)CCC(C)(C)O3	KLK7 zymogen act 56 | proKLK7 act conf 59 | EDANS interfere 58
CCN(CC)CCNC(=O)c1cc2c(-c3cccc(OC)c3)nn(C)c2s1	KLK7 zymogen act 24 | proKLK7 act conf inactive | EDANS interfere 6.9
CCCCn1nc2cc(C(=O)NCC3CC3)ccc2c1OCC	KLK7 zymogen act 18 | proKLK7 act conf inactive | EDANS interfere inactive
O=C(Nc1ccccc1)OC1CC2CC1[C@H]1CCCCN1[C@H]2Cc1ccccc1 (stereo not given in full)	none (no result: NRP1-CendR mod)
N#C/C(=C(/O)CCCl)c1ccccn1	KLK7 zymogen act 208.6 | proKLK7 act conf 389.0 | EDANS interfere 395.1
COc1ccc(NC(=O)c2csc3c2CCCC3)cc1	none (no result: HGIII-sPLA2 inh, ADAM17 inh, KLK7 zymogen act, ADAM10 inh)
COc1ccc2[nH]c(=O)c(CN(C(C)=O)c3ccc(C)c(C)c3)cc2c1	none
Cc1cccc(/C=N/NC(=O)Cc2ccc(Cl)cc2)c1O	none
CCCCOC(=O)Oc1ccc2c(=O)c(Oc3cccc(C)c3)coc2c1	KLK7 zymogen act 43.0 | proKLK7 act conf 84.6 | EDANS interfere 65.5 | K7 EDANS ctr 8.22
Cc1ccc(C2NC(=O)c3ccccc3N2)c(C)c1 (stereo not given)	KLK7 zymogen act 32.0 | proKLK7 act conf 28.7 | EDANS interfere 26.2
CC1=C(C(=O)Nc2ccccn2)C(c2cccnc2)n2nnnc2N1 (stereo not given)	KLK7 zymogen act 20.9 | proKLK7 act conf inactive | EDANS interfere 5.8
COC(=O)CCCC1=CC2=C(c3ccccc3)C(=O)C(C)(OC(=O)C3CCCC3)C(=O)C2=CN1CC1CC1 (stereo not given)	none
COc1ccc(/C=C(\C#N)C(=O)NCc2ccccc2)cc1	KLK7 zymogen act 38.1 | proKLK7 act conf inactive | EDANS interfere inactive
C[C@H]1COc2cc(Br)ccc2S(=O)(=O)N1Cc1cn(CCC2OCCO2)nn1	none (no result: NRP1-CendR mod)
